PKA-R1A act = PKA-R1A complex activation; P00514+P68181; actives 0.083% (n = 340,000); PKA-R1A dissociation, Cy5-IP20 fluorescence polarization; scaled: DMSO 0%, 113 µM cGMP 100%; activation, % at 11.4 µM;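 active means percent activation above the mean of all tested compounds plus 3 SD, cut at about 19% in these data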;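 further: higher means more PKAc released from R1A so a rise in polarization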
MsrA inh = bovine MsrA inhibition | purified bovine MsrA, absorbance read-out | inhibition, % at 15.5 µM | actives 0.75% (n = 360,000) | AID 651718; in the data active means inhibition above about 4.5%;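 further: 0% = vehicle wells with enzyme and 100% = reference inhibitor wells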
PKA-R2B act = activators of human PKA-R2B complex | P22694+P31323 | PKA-R2B holoenzyme dissociation, Cy5-IP20 fluorescence polarization; R2B truncated from residue 108, S112A mutant; 0% DMSO only, 100% 113 µM cGMP | activation, % at 11.4 µM | actives 0.079% (n = 340,000);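 active means activation above a cutoff set at the mean over all compounds plus 3 SD, cut at about 18% in these data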;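 further: higher means more holoenzyme dissociation and a rise in polarization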
Target sequence (P31323 whole entry, looked up, other chains not shown, the tested form may be a part): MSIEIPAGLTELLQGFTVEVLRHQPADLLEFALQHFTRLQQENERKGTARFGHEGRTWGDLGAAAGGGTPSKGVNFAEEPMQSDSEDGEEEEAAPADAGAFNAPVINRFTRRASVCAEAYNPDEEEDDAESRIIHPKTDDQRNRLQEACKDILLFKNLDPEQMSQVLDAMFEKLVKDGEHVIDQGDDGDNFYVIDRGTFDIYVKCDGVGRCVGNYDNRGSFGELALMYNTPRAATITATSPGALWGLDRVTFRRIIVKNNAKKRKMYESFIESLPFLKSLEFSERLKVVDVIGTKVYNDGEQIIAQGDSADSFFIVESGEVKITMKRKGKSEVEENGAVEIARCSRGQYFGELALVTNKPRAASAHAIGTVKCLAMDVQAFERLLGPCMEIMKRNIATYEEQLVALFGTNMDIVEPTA
bovine MsrA act = activates bovine MsrA enzyme; actives 0.3% (n = 360,000); purified bovine MsrA, absorbance read-out; activation, % at 10.6 µM; in the data active means activation above about 7.5%;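 further: 0% = vehicle and 100% = reference activator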
Active calls of the source: *. Compounds with a hit are over-represented: about 1.1% of the library has one in this group of screens.

COc1cccc(CNC(=O)[C@H]2CCCN2)c1 was read as MsrA inh -1.
Cc1ccc(CN2CCN(Cc3cn[nH]c3C3CCCCC3)CC2CCO)cc1 (centres undefined) was read as PKA-R1A act 5, MsrA inh -1, PKA-R2B act 6 and bovine MsrA act -1.
Screening CCOC(=O)C1=C(COC(=O)c2ccc([N+](=O)[O-])s2)NC(=O)NC1C (centres undefined) returned PKA-R1A act 8, MsrA inh 3, PKA-R2B act 5 and bovine MsrA act 19*.
S=c1[nH]nc(-c2ccc(Cl)cc2)n1/N=C/C=C/c1ccco1 was read as MsrA inh 2 and bovine MsrA act -1.
For CCNC(=O)C1CCCN(C(=O)c2ccc(-c3ccccc3)cc2)CC1 (centres undefined) the results were MsrA inh -1 and bovine MsrA act -6.
Screening O=C(N[C@H](C(=O)N1CCC[C@H]1C(=O)NC1CCCC1)C1CCCCC1)C1CC1 returned MsrA inh -1.
Screening COc1ccc(/C=C/C(=O)Nc2nonc2NC(C)=O)cc1 returned PKA-R1A act 0, MsrA inh 4.6*, PKA-R2B act 8 and bovine MsrA act -7.
For C/C(=N\NC(=O)c1ccc(O)cc1)c1cc2ccccc2o1 the results were PKA-R1A act -5, MsrA inh 4.6*, PKA-R2B act 10 and bovine MsrA act -4.
Screening COc1ccccc1C(=O)Nc1cccc(S(=O)(=O)N2CCCC2)c1 returned PKA-R1A act 1, MsrA inh 0, PKA-R2B act -5 and bovine MsrA act -2.
For CC1CCN(C2(O)C(=O)Nc3ccc([N+](=O)[O-])cc32)CC1 (centres undefined) the results were PKA-R1A act -1, MsrA inh 6.6*, PKA-R2B act 0 and bovine MsrA act -13.
CCNC(=O)O[C@@H]1C=C[C@@H](C#Cc2ccc(C(C)(C)C)cc2)O[C@@H]1COC(C)=O was read as MsrA inh 0.
For COc1ccccc1NC(=O)c1cccc(S(=O)(=O)N2CCN(c3ccccc3)CC2)c1 the results were PKA-R1A act -10, MsrA inh 3, PKA-R2B act -17 and bovine MsrA act -5.
Screening CCOC(=O)Nc1ccc2c(c1)N(C(=O)CN(CC)CC)c1ccccc1CC2 returned PKA-R1A act 14, MsrA inh -1, PKA-R2B act 4 and bovine MsrA act 0.
`CC(=O)COc1cc2c(-c3cc4ccccc4o3)cc(=O)oc2cc1C` gave PKA-R1A act -5, MsrA inh 7.1*, PKA-R2B act 7 and bovine MsrA act -1.
For COc1ccc(C(=O)N/C(=C\c2cccs2)c2nc3ccccc3[nH]2)cc1OC the results were PKA-R1A act -2, MsrA inh 6.0*, PKA-R2B act -2 and bovine MsrA act -4.
`COc1ccc(-n2sc3ccc(F)cc3c2=O)cc1` gave PKA-R1A act -4, MsrA inh 0, PKA-R2B act 0 and bovine MsrA act 12*.
C#CCN(Cc1ccco1)C(=O)c1nnc2c3ccccc3n(S(=O)(=O)c3ccccc3)c2n1 was read as MsrA inh 0.
For CC(=O)c1cccc(NC(=O)Nc2ccc3c(c2)OCO3)c1 the results were PKA-R1A act 6, MsrA inh 0, PKA-R2B act 5 and bovine MsrA act -2.
For COc1ccccc1C#Cc1cnc2c(c1)C(=O)N([C@H](C)CO)C[C@H](C)[C@@H](CN(C)S(=O)(=O)c1cn(C)cn1)O2 the results were PKA-R1A act 12, MsrA inh 0, PKA-R2B act 5 and bovine MsrA act -8.
For CCCCNC(=O)CCSc1nc2nc(C)cc(C)n2n1 the results were PKA-R1A act -4, PKA-R2B act 5 and bovine MsrA act 8.0*.
Cc1c(C(=O)N2CCCCCC2)c(S(=O)(=O)Nc2cccc(F)c2)c(C)n1C was read as PKA-R1A act -4, MsrA inh -1, PKA-R2B act -2 and bovine MsrA act -2.
For COc1ccccc1CN1CCN(Cc2ccc3ccccc3c2)CC1 the results were PKA-R1A act 4, MsrA inh 0, PKA-R2B act -1 and bovine MsrA act -2.
Screening COc1ccccc1/C=C/C=N/NC(=O)c1ccco1 returned PKA-R1A act 4, MsrA inh 4.6*, PKA-R2B act -6 and bovine MsrA act -6.
`CN(C)c1ccc(/C=C(\NC(=O)c2ccccc2)C(=O)NCc2ccncc2)cc1` gave PKA-R1A act -1, MsrA inh 4.7*, PKA-R2B act -5 and bovine MsrA act -4.
O=C(/C=C/c1ccc2c(c1)OCO2)Nc1nc(-c2ccccc2)cs1 was read as PKA-R1A act -5, MsrA inh 4.8*, PKA-R2B act -10 and bovine MsrA act -3.
`O=c1[nH]cnc2c1C(c1ccc(Cl)cc1)c1c(nc[nH]c1=O)O2` gave PKA-R1A act 19*, PKA-R2B act -3 and bovine MsrA act -13.
Cc1cc(N/N=C/c2ccco2)c2ccccc2n1 was read as PKA-R1A act 2, MsrA inh 1, PKA-R2B act 2 and bovine MsrA act -3.
Screening O=C1CCC/C=C\C[C@H](CC(=O)N(CCO)Cc2ccccc2)C(=O)N2CCC[C@@H]2CO1 returned PKA-R1A act -9, MsrA inh -1, PKA-R2B act -15 and bovine MsrA act -1.
For C/C(=N/Nc1ccc(C(=O)O)cc1)c1ccc(O)c(O)c1O the results were PKA-R1A act 2, MsrA inh 4.6*, PKA-R2B act -12 and bovine MsrA act -9.
Cc1ccc(-c2cc3nc(C)cc(N4CCN(C(=O)c5ccoc5)CC4)n3n2)cc1 was read as PKA-R1A act 10, MsrA inh 1, PKA-R2B act -7 and bovine MsrA act -5.
`CCOC(=O)N1CCN(c2ccc(C(C)=O)cc2F)CC1C` (centres undefined) gave PKA-R1A act -3, MsrA inh 4.6*, PKA-R2B act -5 and bovine MsrA act -4.
For O=C(N[C@H](c1cccc(Br)c1)[C@@H]1CCCC=C1c1ccccc1)C(F)(F)F the results were MsrA inh 3.
`Cc1c(NC(=S)N/N=C/c2ccc(O)cc2)c(=O)n(-c2ccccc2)n1C` gave PKA-R1A act 9, MsrA inh 4.8*, PKA-R2B act -6 and bovine MsrA act -3.
O=c1nc(/C=C/c2ccc(O)c(O)c2)oc2ccccc12 was read as PKA-R1A act -1, PKA-R2B act 1 and bovine MsrA act -5.
For CCOC(=O)C1(Cc2ccccc2C)CCCN(C(=O)c2ccc(CSC)o2)C1 (centres undefined) the results were PKA-R1A act 0, MsrA inh 1, PKA-R2B act 11 and bovine MsrA act -12.

Screening data from PubChem.
